# Anthrax LF prot – blocks Bacillus anthracis lethal factor protease; inhibition, % at 10 µM; hit rate 0.12% among 360,000; multiplex microsphere protease cleavage assay, LF; AID 588501; further: plate controls were buffer without enzyme for full effect and enzyme alone for no effect
# BoNT-A LC inh2 – BoNT A light chain protease inhibition | multiplex microsphere protease substrate cleavage, flow cytometry | inhibition, % at 10 µM | hit rate 0.17% among 360,000 | AID 588499; further: plate controls were buffer without enzyme for full effect and enzyme alone for no effect
# BoNT-F LC inh – BoNT F light chain protease inhibition | AID 588497 | inhibition, % at 10 µM | hit rate 0.22% among 360,000 | Multiplex microsphere protease cleavage assay, flow cytometry; in the data active means inhibition above about 35%, passing the limit was not always enough; inconclusive means no clear call, values can overlap the other calls; further: plate controls were buffer without enzyme for full effect and enzyme alone for no effect
# MazF activator – activators of E. coli MazEF toxin-antitoxin RNase | activation, % at 20 µM | FAM/BHQ RNA-DNA oligo cleavage fluorescence, 5 h | P0AE70 | hit rate 0.32% among 350,000; in the data active means activation above about 50%
# Target sequence (P0AE70 whole entry, looked up): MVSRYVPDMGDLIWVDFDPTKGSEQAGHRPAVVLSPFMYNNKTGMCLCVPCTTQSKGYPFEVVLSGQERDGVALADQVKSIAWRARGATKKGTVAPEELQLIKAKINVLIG
# Bead autofluor – flagged as autofluorescent in microsphere protease counterscreen; compound autofluorescence counterscreen, microsphere flow cytometry; stronger effect = higher value; fluorescence intensity (test concentration not listed); hit rate 3.1% among 360,000; in the data active means fluorescence intensity above about 16000; inconclusive means no clear call, values can overlap the other calls
# The depositor's hits bear a star; ? = inconclusive; . = no result shown. In the library only some 3.7% were active in any assay of this set; here they are far more common. Unless noted, no stated cut-off is given here; in the data, active means inhibition above about 30%; inconclusive means no clear call, values can overlap the other calls; inactive means below that.
SMILES,Anthrax LF prot,BoNT-A LC inh2,BoNT-F LC inh,MazF activator,Bead autofluor
Cc1occc1C(=O)NCCc1ccc(Cl)cc1,-5,-2,-2,3,20471*
O=C1CCCN1S(=O)(=O)c1ccc(F)cc1,-4,2,?,8,4262
CC1(c2ccccc2)NC(=O)N(CC(=O)N2CCN(S(=O)(=O)c3cccs3)CC2)C1=O (stereo unspecified),1,7,8,5,5645
CCC1CCCCN1Cc1nc(Cc2ccccc2Cl)no1 (stereo unspecified),-7,1,1,-2,3394
COc1ccc(NC(=O)Nc2ccc3c(c2)C(=O)N([C@H](C)CO)C[C@H](C)[C@@H](CN(C)S(=O)(=O)c2cccs2)O3)cc1,0,-1,-2,0,4244
Nn1c(SCC(=O)Nc2ccc3c(c2)OCCO3)nncc1=O,2,-1,12,-8,6328
O=C1c2ccccc2S(=O)(=O)N1CC(O)Cn1ccc2ccccc21 (stereo unspecified),29,156*,25,-37,22501*
O=C(c1ccc(Br)s1)N1CCN(c2ncccn2)CC1,2,2,0,6,23389*
COc1ccccc1N1CCN(C(c2cc3cc(C)ccc3[nH]c2=O)c2nnnn2C2CCCC2)CC1 (stereo unspecified),0,2,3,-3,21854*
C[C@H](CO)N1C[C@H](C)[C@H](CN(C)C(=O)Nc2ccc(F)cc2)OCc2cnnn2CCCC1=O,4,0,-6,-6,2935
CCCOc1ccc(C2C(=O)N(C3CCCCCC3)CC(=O)N2Cc2ccco2)cc1OC (stereo unspecified),1,0,0,6,22488*
Cc1cccc(NC(=O)c2cc(NC(=O)C3CC=CCC3C(=O)O)ccc2N2CCOCC2)c1 (stereo unspecified),0,-1,-5,-4,23987*
CC(NC(=O)CCC(=O)N1CCCCCC1)c1ccccc1 (stereo unspecified),-2,1,36*,5,4180
CCNS(=O)(=O)c1ccc(NC(=O)Cn2nc(C(F)(F)F)cc2C)cc1,0,0,-6,4,2854
CCCCCCCCCn1c2c(c(=N)c3c1CCC3)CCC2,-1,0,5,22,4301
O=c1oc2ccccc2nc1/C=C(\O)c1ccccc1,-11,-1,-10,2,5679
CN1C(=O)NC(c2ccccc2)C2=C1CN(CCc1ccccc1)C2=O (stereo unspecified),0,?,-2,-4,20821*
O=C(CSc1ncccc1-c1nc2ccccc2[nH]1)NC1CC1,4,7,22,-1,8002
Cn1c(NCC2CCCCC2)nc2cc(-c3ccsc3)sc2c1=O,-6,0,3,.,3350
COCc1cc(C)nc(N2CCN(c3ccccc3)CC2)c1C#N,-1,-1,-1,3,23159*
CC1CCN(C(=O)C2c3ccccc3C(=O)N3CCc4ccccc4C23)CC1 (stereo unspecified),0,3,1,3,22497*
CCCCCOC(=O)c1c(N)n(CCOC)c2nc3ccccc3nc12,1,1,-2,10,20661*
COc1ccc(C(=O)NCCc2nnc(SCC(=O)Nc3ccc(Br)cc3)n2C)cc1,1,0,0,-9,9873
CC(C)(C)[C@H]1COC(=O)CCC/C=C/C[C@H](CC(=O)N(CCO)Cc2ccccc2)C(=O)N1,-1,1,-3,4,2938
O=C1C2ON(c3ccccc3)C(c3ccncc3)C2C(=O)N1c1ccccc1 (stereo unspecified),2,-2,-3,1,20412*
SMILES,Anthrax LF prot,BoNT-A LC inh2,BoNT-F LC inh,MazF activator,Bead autofluor
COc1cccc(OC)c1OCCCSc1nc(C)cc(=O)[nH]1,-1,3,4,7,22471*
CC(C)N(Cc1nc(-c2ccccc2)no1)C(=O)C1CCCCC1,-5,0,0,-1,23062*
c1ccc2cc(Sc3ncnc4c3oc3ccccc34)ccc2c1,-2,1,-4,3,6000
OC(c1ccc(-c2ccccc2)cc1)c1ncc(-c2ccc(F)cc2)[nH]1 (stereo unspecified),-2,-1,-9,.,3074
CCOCCCNc1nc2c(C)cccn2c(=O)c1/C=C1\SC(=S)N(C(C)CC)C1=O (stereo unspecified),.,.,.,603*,.
COC(=O)C1CCN(C(=O)c2ccccc2Oc2ccccc2)CC1,-4,2,1,3,20014*
COc1ccccc1-c1nnc(SCC(=O)Nc2cccnc2Cl)n1C,0,0,-9,8,4194
CCN(CC)C(=O)CSc1nnc2cc(C)c3ccccc3n12,-2,-1,-7,-12,4675
O=C(Nc1ccncc1)C1CCC(CNS(=O)(=O)c2cccc3nsnc23)CC1 (stereo unspecified),-5,0,0,3,4205
COc1ccccc1N1CCN(C(=O)c2cc(-c3ccc(Cl)cc3)on2)CC1,-3,-3,-5,-8,24151*
CC(Sc1nnnn1-c1ccc(Cl)cc1)C(=O)NCC(=O)Nc1ccc(F)c(F)c1F (stereo unspecified),3,1,10,3,2424
COc1ccc(N2CC(NC(=O)N3CCN(C(=O)c4ccco4)CC3)CC2=O)cc1OC (stereo unspecified),4,1,0,7,5969
Cc1ccccc1CC(=O)N(CCN(C)C)CC1CCCN(Cc2ccccc2F)C1 (stereo unspecified),-5,-1,25,6,4146
CC1(C)CC2(CC(C)(C(=O)CSc3nc4ccccc4s3)OC2=O)C(=O)O1 (stereo unspecified),-2,?,0,-10,16350*
Cc1nn(-c2cc(N3CCCCC3)ccc2N)c(=O)c2ccccc12,0,?,0,3,20582*
COc1ccccc1OP(=O)(O)Oc1ccccc1OC,-3,0,-1,-10,4316
NS(=O)(=O)c1ccc(CCNC(=O)c2ccccc2F)cc1,-1,-2,-6,-2,16685*
CCOC(=O)Oc1ccc2c(=O)c(Oc3cccc(C)c3)coc2c1,-3,0,-3,-1,7981
COC(=O)c1ccc(NC(=S)N2CCN(Cc3cccc(C)c3)CC2)cc1,4,3,5,0,21917*
CCN1CCN(C(=S)c2ccc(OCC(=O)N3CCOCC3)cc2)CC1,-2,1,-2,8,19327*
COc1ccc(-c2cc(=O)oc3c(C)c(OC(=O)c4cccs4)ccc23)cc1,-1,-1,-6,109*,2544
Cc1ccc(-c2[nH]nc(N)c2N=Nc2cccc(Cl)c2C)cc1,-6,-2,-18,11,4762
c1coc(Cn2nnnc2CN2CCN(C3CCCC3)CC2)c1,1,0,-8,102*,2894
COc1ccccc1-c1cc(-c2cc(Cl)ccc2O)n[nH]1,2,1,1,-2,22763*
CC(=O)Oc1ccc2c(=O)c(N3C(=O)c4ccccc4C3=O)c(C)oc2c1,3,0,-3,7,2475
SMILES,Anthrax LF prot,BoNT-A LC inh2,BoNT-F LC inh,MazF activator,Bead autofluor
COc1ccc(CN2CCCC(C(=O)Nc3cccc(-n4cccn4)c3)C2)c(F)c1 (stereo unspecified),-1,1,-5,-7,4933
Cc1ccc2cc(C(c3nnnn3CC3CCCO3)N3CCc4ccccc4C3)c(=O)[nH]c2c1 (stereo unspecified),1,2,3,14,22554*
O=C(Cc1c(Cl)cccc1Cl)N1CCN(S(=O)(=O)c2cccs2)CC1,-5,0,-8,1,3835
Cc1cccc(N2N=C(C(=O)N3Cc4ccccc4CC3C(N)=O)CCC2=O)c1 (stereo unspecified),4,0,1,0,3744
Cc1ccccc1-n1nc2c(c1NC(=O)c1c(-c3ccccc3Cl)noc1C)CS(=O)(=O)C2,-10,-2,-7,3,16862*
CC(C)[C@H](N)c1nnc(SCc2ccc(Cl)cc2)o1,-5,-2,-5,-4,25032*

# Screening data from PubChem.
